An excerpt weighted towards active compounds, which were near 5.2% of everything screened.
TrxR1 inh: inhibitors of rat thioredoxin reductase 1 | Potency, µM (titrated, usually from 114 µM), without a hit: top-dose activity change, negative = inhibition, usual class: inhibitors | recombinant rTrxR1, NADPH fluorescence consumption, selenite substrate | AID 588453 | hit rate 1% among 390,000 | O89049; further: potency means the concentration at half of the fitted maximal effect; on the % scale 0 is the no-effect control and ±100 the full control effect; nearly all actives have a fitted effect of over 65% in size
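Rat TrxR1 (90 nM in the dispensed reagent) was pre-reduced with 400 uM NADPH for 5 min at room temperature, then incubated with compound for 15 min. After 400 uM selenite was added, NADPH fluorescence (Ex 340/Em 450 nm) was followed for 8 min.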
TrxR1 substrate: is turned over as a substrate by rat TrxR1; O89049; purified TrxR1 substrate turnover, NADPH consumption readout; Potency, µM (top dose mostly 114 µM), inactives show top-dose activity change, negative = substrate turnover; hit rate 0.01% among 390,000; further: potency means the concentration at half of the fitted maximal effect; on the % scale 0 is the no-effect control and ±100 the full control effect; nearly all actives have a fitted effect of over 50% in size
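Rat TrxR1, dispensed at 90 nM, was prereduced with 400 uM NADPH (final) for 5 min at ~22 deg C, then incubated with compound 15 min before 400 uM selenite. A first-read NADPH fluorescence drop versus no-compound background flagged substrates.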
VDR inhibitor: vitamin D3 receptor (human) inhibition; P11473; VDR-SRC2-3 peptide fluorescence polarization, 2 h; Potency, µM, for inactives: max response, negative = inhibition, actives largely listed as inhibitors; hit rate 0.93% among 400,000; AID 504847; further: potency means the concentration at half of the fitted maximal effect; on the % scale 0 is the no-effect control and ±100 the full control effect
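Inhibition of the VDR/SRC2-3 peptide interaction is quantified by fluorescence polarization. Compounds (23 nl, pintool) incubate with the reagents for 2 hours at ambient room temperature.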
Sfp PPTase inh: Sfp phosphopantetheinyl transferase inhibition; Q9F4F7; Biochemical Sfp PPTase activity, qHTS; Potency, µM, without a hit: largest response in the series, negative = inhibition, most hits filed as inhibitors; hit rate 3.5% among 310,000;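 further: the enzyme is Sfp with the accession as filed and its product quenches rhodamine fluorescence; potency means the concentration at half of the fitted maximal effect; 0% = enzyme reaction without inhibitor and -100% = no enzyme wells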
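Fluorescence-quenching assay with 15 nM Sfp, 5 uM rhodamine-CoA and 12.5 uM BHQ-2-labelled ybbR peptide in pH 7.6 Hepes/MgCl2 buffer. Enzyme was pre-incubated with compound for 15 min at room temperature. Rate was taken from the 30-min fluorescence change (525/598 nm).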
PLK1 PBD inh: blocks phosphopeptide binding to human PLK1 polo-box domain; P53350; Plk1 PBD binding of FITC phosphopeptide, fluorescence polarization; Potency, µM, for the others: max response, negative = inhibition, most hits filed as inhibitors; hit rate 2.8% among 360,000; AID 720504; further: potency means the concentration at half of the fitted maximal effect; series mostly up to about 57 µM; on the % scale 0 is the no-effect control and ±100 the full control effect; nearly all actives have a fitted effect of over 65% in size
mIDH1 inhibitor: blocks human mutant IDH1 R132H enzyme; O75874; IDH1-R132H enzyme, NADPH consumption, diaphorase/resazurin fluorescence; Potency, µM (highest dose often 76.6 µM), for inactives: at the highest dose activity change, negative = inhibition, actives largely listed as inhibitors; hit rate 0.093% among 390,000; AID 602179; further: potency means the concentration at half of the fitted maximal effect; on the % scale 0 is the no-effect control and ±100 the full control effect; nearly all actives have a fitted effect of over 65% in size
Target sequence (O75874 whole entry R132H, stated change not applied): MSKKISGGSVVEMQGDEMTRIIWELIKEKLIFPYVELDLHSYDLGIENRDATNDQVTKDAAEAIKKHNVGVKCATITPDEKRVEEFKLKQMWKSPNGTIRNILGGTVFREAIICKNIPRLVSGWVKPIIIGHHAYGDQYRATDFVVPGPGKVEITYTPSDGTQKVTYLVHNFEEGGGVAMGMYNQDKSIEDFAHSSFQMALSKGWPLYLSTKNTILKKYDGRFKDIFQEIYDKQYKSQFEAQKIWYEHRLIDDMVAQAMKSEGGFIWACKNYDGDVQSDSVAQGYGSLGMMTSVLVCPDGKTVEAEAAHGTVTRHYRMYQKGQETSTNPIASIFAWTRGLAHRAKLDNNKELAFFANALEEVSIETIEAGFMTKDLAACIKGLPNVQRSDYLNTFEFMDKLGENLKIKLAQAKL
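IDH1-R132H (0.5 ug/mL) preincubated 30 min with compound, then NADPH (0.016 mM) and alpha-KG (2 mM) added; 80 min at RT, pH 7.5. Remaining NADPH coupled via diaphorase/resazurin to fluorescence (540/590 nm); concentration-response curves normalized to no-enzyme control.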
IDH1 autofl: counter-screen for mutant IDH1 inhibitors: fluorescence interference | shares compounds with mIDH1 inhibitor | Resorufin detection reagent fluorescence interference, cell-free | inhibition of signal, % at 51.2 µM | 750 tested, under 10 active;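 further: 0% = wells with normal resorufin and full inhibition = wells lacking resorufin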
IDH1 WT: selectivity of mutant IDH1 inhibitors: human wild-type IDH1 | shares compounds with mIDH1 inhibitor | WT IDH1 enzyme, NADPH diaphorase/resazurin fluorescence | Potency, µM (titrated, usually from 115 µM), for inactives: at the top dose activity change, negative = inhibition, actives largely listed as inhibitors | hit rate 9% among 750 | AID 623995;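 further: potency means the concentration at half of the fitted maximal effect; 0% = full WT IDH1 enzyme control and full inhibition = no enzyme wells; nearly all actives have a fitted effect of over 55% in size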
Target sequence (O75874 whole entry, looked up): as the sequence (O75874 whole entry R132H, stated change not applied) above, with H132R counted along it
IDH1 R132H conf: mutant IDH1 (human) inhibition, confirmed. Potency, µM (highest dose often 76.6 µM), for the others: top-dose activity change, negative = inhibition, actives largely listed as inhibitors. hit rate 83% among 750. IDH1 R132H enzyme, NADPH diaphorase/resazurin fluorescence. AID 624002. shares compounds with mIDH1 inhibitor; further: potency means the concentration at half of the fitted maximal effect; nearly all actives have a fitted effect of over 50% in size
The depositor's hits bear a star; u = inconclusive; x = no result shown; [ ] = dose if it differs, or a comment. The call rests on the fitted dose curve; in most records, active means well fitted curve in the direction sought with a large enough effect; inconclusive means small, poorly fitted or top-dose-only effect, or another doubt; inactive means no such curve, though single readings can be large; an effect the other way counts as inactive or inconclusive.

SMILES | TrxR1 inh | TrxR1 substrate | VDR inhibitor | Sfp PPTase inh | PLK1 PBD inh | mIDH1 inhibitor | IDH1 autofl | IDH1 WT | IDH1 R132H conf
CC1CCCCC1NC(=O)c1cn(C)c2ccc(S(=O)(=O)N3CCCC3)cc2c1=O (stereo not drawn) | 0% | -2% | 4% | -5% | -6% | u | 4 | -4% | 22µM*
CC(=O)Nc1c(O)cc(Br)c2nonc12 | -31% | -2% | -21% | x | x | x | x | x | x
O=C1c2[nH]nc(-c3ccccc3O)c2C(c2ccc(Cl)cc2)N1Cc1ccco1 (stereo not drawn) | 12% | 4% | 4% | x | x | 40µM* | -1 | 1% | 28µM*
C=CS(=O)(=O)c1ccc(Oc2ccc(S(=O)(=O)C=C)cc2)cc1 | 5µM* | -4% | 45µM* | u | 24µM* | 32µM* | 1 | u | 11µM*
COc1ccc(/C=C/C(=O)NC(=S)Nc2ccc(S(=O)(=O)Nc3cc(OC)ncn3)cc2)cc1 | -31%[57.1 µM] | -1%[57.1 µM] | 7% | -9% | u | u | 7 | 40µM* | 5µM*
Cc1ccc([C@@H]2CC=C(C(=O)O)[C@H](c3ccc(Cl)cc3)N2S(=O)(=O)c2ccc(C)cc2)cc1 | 3% | 7% | 7% | x | u | 14% | x | x | x
O=S(=O)(c1ccc(Cl)cc1)N1CCN(c2nc(-c3ccc(F)cc3)nc3cc(Cl)ccc23)CC1 | 23% | 2% | -11% | x | x | x | x | x | x
C[C@@H]1CN([C@H](C)CO)S(=O)(=O)c2ccc(C#Cc3ccccc3F)cc2O[C@H]1CN(C)C(=O)c1ccc2c(c1)OCO2 | x | x | x | x | -11% | u | -1 | 5% | 5.6µM*
Cn1c2ccccc2c(=O)c2c(=O)n(C3CCCCC3)c(-c3cccs3)nc21 | 16% | 1% | 3% | -11% | -10% | 37µM* | 12 | -21% | 16µM*
CCOc1ccc(-n2cc(-c3ccccc3)c3c(NC4CCCCC4)ncnc32)cc1 | -13%[57.1 µM] | -7%[57.1 µM] | -7% | x | x | 4% | x | x | x
O=C(Cc1ccccc1)NNC(=O)c1cccs1 | 11%[57.1 µM] | 8%[57.1 µM] | 1% | 9% | -15% | 6% | x | x | x
Cc1ccc(C)c(Sc2ccc(NC(=O)CCl)cc2)c1 | -25% | -1% | -21% | 9% | -5% | u | -6 | -27% | 40µM*
CC(C)(C)[C@@H]1C=C(C(=O)Nc2ccccc2)O[C@H](OCc2ccc(CO)cc2)C1 | 16%[57.1 µM] | -8% | -5% | -5% | -5% | 45µM* | -7 | -5% | 25µM*
Nc1nc(SCc2ccc(Br)cc2)c2ncn(C3OC(CO)C(O)C3O)c2n1 (stereo not drawn) | -3% | -5% | -18% | x | 0% | -2% | x | x | x
Cc1ccc(N(C(=O)CCC(=O)Nc2cc(C)on2)C(C(=O)NC2CCCC2)c2ccccc2)cc1 (stereo not drawn) | 0% | 0% | -5% | 8% | -7% | u | -4 | -4% | 22µM*
O=C(O)c1ccc2c3n(nc2c1)-c1ccc(Cl)cc1CO3 | u | -9% | -7% | 4% | -12% | 4% | x | x | x
